Source: PubChem BioAssay (NCATS)
Records with an inconclusive call do not appear. Unmarked numbers belong to inactive results. Active and inactive are the calls of the source. Calls follow the shape of the dose curve; as a rule, active = well fitted cell-killing curve with a large enough effect; inconclusive = small, poorly fitted or top-dose-only effect, or effect the other way; inactive = no such curve, though single readings can be large or run the other way.

Columns and labels:
[1] = Quantitative High-Throughput drug screen in 47 multiple myeloma cell lines against the NCATS MIPE library collection: KMS28PE_JCRB cell viability assay (AID 1918983); also: nearly all actives have a fitted effect of over 35% in size
In short: (§1)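 500 cells/well per myeloma line exposed to pinned MIPE 4.0 compounds for 48 h at 37 °C, 5% CO2. Viability read as ATP by CellTiter-Glo luminescence, normalised to DMSO-only (100%) and media-only (0%) wells.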

[2] = Quantitative High-Throughput drug screen in 47 multiple myeloma cell lines against the NCATS MIPE library collection: OPM1_PLB cell viability assay (AID 1918989); also: nearly all actives have a fitted effect of over 40% in size
In short: as §1

[3] = Quantitative High-Throughput drug screen in 47 multiple myeloma cell lines against the NCATS MIPE library collection: XG6_PLB cell viability assay (AID 1919865); also: nearly all actives have a fitted effect of over 40% in size
In short: as §1

[4] = Quantitative High-Throughput drug screen in 47 multiple myeloma cell lines against the NCATS MIPE library collection: XG1_PLB cell viability assay (AID 1919866); also: nearly all actives have a fitted effect of over 35% in size
In short: as §1

[5] = Quantitative High-Throughput drug screen in 47 multiple myeloma cell lines against the NCATS MIPE library collection: PE2_PLB cell viability assay (AID 1919869); also: nearly all actives have a fitted effect of over 35% in size
In short: as §1

[6] = Quantitative High-Throughput drug screen in 47 multiple myeloma cell lines against the NCATS MIPE library collection: PCM6_Riken cell viability assay (AID 1919870); also: nearly all actives have a fitted effect of over 30% in size
In short: as §1

[7] = Quantitative High-Throughput drug screen in 47 multiple myeloma cell lines against the NCATS MIPE library collection: RPMI8226_ATCC cell viability assay (AID 1919871); also: nearly all actives have a fitted effect of over 30% in size
In short: as §1

[8] = Quantitative High-Throughput drug screen in 47 multiple myeloma cell lines against the NCATS MIPE library collection: OPM2_DSMZ cell viability assay (AID 1919872); also: nearly all actives have a fitted effect of over 30% in size
In short: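 Primary qHTS used for cherry-picking: cells at 500/well, library compounds for 48 h (37C, 5% CO2), luminescent ATP assay.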

[9] = Quantitative High-Throughput drug screen in 47 multiple myeloma cell lines against the NCATS MIPE library collection: KMS11_JCRBsus cell viability assay (AID 1919873); also: nearly all actives have a fitted effect of over 50% in size
In short: as §1

[10] = Quantitative High-Throughput drug screen in 47 multiple myeloma cell lines against the NCATS MIPE library collection: KMS28BM_JCRB cell viability assay (AID 1919874); also: nearly all actives have a fitted effect of over 35% in size
In short: as §1

[11] = Quantitative High-Throughput drug screen in 47 multiple myeloma cell lines against the NCATS MIPE library collection: OCIMY5_PLB cell viability assay (AID 1918988); also: nearly all actives have a fitted effect of over 65% in size
In short: as §1

[12] = Quantitative High-Throughput drug screen in 47 multiple myeloma cell lines against the NCATS MIPE library collection: SKMM1_PLB cell viability assay (AID 1919863); settings: SKMM1 myeloma viability, CellTiter-Glo ATP, 48 h; viability: active compounds read low; also: nearly all actives have a fitted effect of over 35% in size; as to viability: series mostly up to about 46 µM
In short: as §1

[13] = Quantitative High-Throughput drug screen in 47 multiple myeloma cell lines against the NCATS MIPE library collection: U266_ATCC cell viability assay (AID 1919864); also: nearly all actives have a fitted effect of over 35% in size
In short: as §1

[14] = Quantitative High-Throughput drug screen in 47 multiple myeloma cell lines against the NCATS MIPE library collection: KMS34_JCRB cell viability assay (AID 1918985); also: nearly all actives have a fitted effect of over 40% in size
In short: as §1

[15] = Quantitative High-Throughput drug screen in 47 multiple myeloma cell lines against the NCATS MIPE library collection: VP6_DJ cell viability assay (AID 1919867); also: nearly all actives have a fitted effect of over 40% in size
In short: as §1

[16] = Quantitative High-Throughput drug screen in 47 multiple myeloma cell lines against the NCATS MIPE library collection: UTMC2_PLB cell viability assay (AID 1919868); also: nearly all actives have a fitted effect of over 55% in size
In short: as §1

[17] = Quantitative High-Throughput drug screen in 47 multiple myeloma cell lines against the NCATS MIPE library collection: OCIMY7_PLB cell viability assay (AID 1918987); also: nearly all actives have a fitted effect of over 65% in size
In short: as §1
Potency is read from the fitted curve at half-maximal effect.

SMILES | Potency [1] | Potency [2] | Potency [3] | Potency [4] | Potency [5] | Potency [6] | Potency [7] | Potency [8] | Potency [9] | Potency [10] | Potency [11] | viability [12] [%] | Potency [13] | Potency [12] | Potency [14] | Potency [15] | Potency [16] | Potency [17]
OCCN1CCN(CCCN2c3ccccc3Sc3ccc(C(F)(F)F)cc32)CC1 | 18.7 µM (active) | 20.9 µM (active) | 23.5 µM (active) | 20.9 µM (active) | 20.9 µM (active) | 23.5 µM (active) | 16.6 µM (active) | inactive | 13.2 µM (active) | 23.5 µM (active) | – | – | – | – | – | – | – | –
Nc1c2c(nc3ccccc13)CCCC2 | 14.8 µM (active) | inactive | inactive | inactive | inactive | inactive | 1.32 µM (active) | – | inactive | 16.6 µM (active) | – | – | – | – | – | – | – | –
CN1CCN(C2=Nc3cc(Cl)ccc3Nc3ccccc32)CC1 | inactive | 23.5 µM (active) | – | – | inactive | – | inactive | inactive | – | inactive | inactive | 114 | inactive | – | – | – | – | –
CNCCCC12CCC(c3ccccc31)c1ccccc12 | 23.5 µM (active) | 23.5 µM (active) | 18.7 µM (active) | 26.4 µM (active) | – | – | 20.9 µM (active) | 23.5 µM (active) | 9.35 µM (active) | 16.6 µM (active) | 23.5 µM (active) | – | 16.6 µM (active) | 18.7 µM (active) | – | – | – | –
Clc1ccc(C(c2ccccc2Cl)C(Cl)Cl)cc1 (stereo unspecified) | 23.5 µM (active) | 20.9 µM (active) | – | – | inactive | – | 23.5 µM (active) | – | 18.7 µM (active) | 16.6 µM (active) | – | – | 20.9 µM (active) | 20.9 µM (active) | – | – | – | –
CN1C(C(=O)Nc2ccccn2)=C(O)c2ccccc2S1(=O)=O | inactive | – | inactive | inactive | – | – | inactive | inactive | inactive | – | – | 103 | inactive | – | inactive | inactive | – | –
CN(Cc1cnc2nc(N)nc(N)c2n1)c1ccc(C(=O)N[C@@H](CCC(=O)O)C(=O)O)cc1 | 16.6 µM (active) | – | 0.0469 µM (active) | 0.0372 µM (active) | – | – | – | – | 0.0935 µM (active) | – | – | – | 0.148 µM (active) | 5.9 µM (active) | 0.0935 µM (active) | – | 0.166 µM (active) | –
CC1(C)O[C@H]2CC(=O)OC[C@]23[C@H]2CC[C@@]4(C)[C@H](c5ccoc5)OC(=O)[C@H]5O[C@]54[C@]2(C)C(=O)C[C@@H]13 | inactive | – | inactive | inactive | – | – | inactive | inactive | inactive | inactive | – | – | – | – | inactive | – | – | –
CN(C)CCCN1c2ccccc2CCc2ccc(Cl)cc21 | 14.8 µM (active) | 14.8 µM (active) | 0.372 µM (active) | 0.372 µM (active) | 2.64 µM (active) | 0.469 µM (active) | 16.6 µM (active) | – | 20.9 µM (active) | 20.9 µM (active) | – | – | 0.526 µM (active) | 14.8 µM (active) | – | 0.935 µM (active) | 0.833 µM (active) | –
CCOC(=O)C(C)(C)Oc1ccc(Cl)cc1 | inactive | inactive | – | – | inactive | inactive | inactive | inactive | inactive | inactive | – | 104 | inactive | – | – | – | – | –
CN1CCC(=C2c3ccccc3CC(=O)c3sccc32)CC1 | inactive | 23.5 µM (active) | 5.9 µM (active) | 8.33 µM (active) | – | 14.8 µM (active) | inactive | – | inactive | – | – | 102 | – | – | – | – | 10.5 µM (active) | –
C[C@@H]1CC(=O)NN=C1c1ccc(NN=C(C#N)C#N)cc1 | 23.5 µM (active) | 18.7 µM (active) | 23.5 µM (active) | 18.7 µM (active) | – | 18.7 µM (active) | 20.9 µM (active) | – | 16.6 µM (active) | 23.5 µM (active) | – | – | – | – | 20.9 µM (active) | – | – | –
CN(C)C(=O)C(CCN1CCC(O)(c2ccc(Cl)cc2)CC1)(c1ccccc1)c1ccccc1 | 14.8 µM (active) | 23.5 µM (active) | 20.9 µM (active) | 18.7 µM (active) | 26.4 µM (active) | – | 20.9 µM (active) | 18.7 µM (active) | 10.5 µM (active) | 18.7 µM (active) | – | – | 18.7 µM (active) | 23.5 µM (active) | – | 20.9 µM (active) | 18.7 µM (active) | –
O=c1[nH]cc(F)c(=O)[nH]1 | inactive | – | 4.69 µM (active) | 7.43 µM (active) | inactive | – | 0.235 µM (active) | inactive | 13.2 µM (active) | inactive | inactive | – | 3.32 µM (active) | 13.2 µM (active) | – | – | inactive | 7.43 µM (active)
NC(=O)OCC(COC(N)=O)c1ccccc1 | inactive | – | inactive | inactive | inactive | – | inactive | inactive | – | – | – | – | 10.5 µM (active) | – | inactive | – | – | –
CCOC(=O)c1ncn2c1CN(C)C(=O)c1cc(F)ccc1-2 | inactive | inactive | inactive | inactive | – | – | 2.64 µM (active) | inactive | – | inactive | – | – | – | – | – | – | – | –
Clc1ccc2c(c1)C(N1CCNCC1)=Nc1ccccc1O2 | 18.7 µM (active) | 20.9 µM (active) | inactive | inactive | – | – | – | inactive | – | – | – | – | – | – | 18.7 µM (active) | – | – | –
CN1C2CCC1CC(OC(=O)C(CO)c1ccccc1)C2 (stereo unspecified) | inactive | inactive | inactive | inactive | inactive | – | inactive | inactive | inactive | inactive | – | – | – | – | – | – | inactive | –
NCCCCCC(=O)O | inactive | inactive | inactive | inactive | inactive | – | inactive | inactive | inactive | inactive | – | – | – | – | – | – | inactive | –
